Screening data deposited in PubChem BioAssay by National Center for Advancing Translational Sciences (NCATS).
Compounds with a hit are over-represented: about 2.2% of the library has one in this group of screens.
Mito fusion act – qHTS Assay for Small Molecule Inhibitors of Mitochondrial Division or Activators of Mitochondrial Fusion | AID 485298, 2010 | actives 0.23% (n = 320,000) | Potency, µM (titrated, usually from 46.1 µM), most hits filed as activators | S. cerevisiae fusion-defective mutant growth rescue, CellTiterGlo 48 h; further: nearly all actives have a fitted effect of over 45% in size
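Growth-rescue viability read-out: after 48 h at the non-permissive 37C in glycerol/ethanol YPEG, yeast mitochondrial fusion mutants are measured by CellTiterGlo luminescence; compounds (23 nl pinned per well) restoring growth score as division inhibitors or fusion activators.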
aSyn yeast inh – qHTS of alpha-syn Inhibitors. Yeast expressing alpha-synuclein, growth rescue, BacTiter-Glo, 24 h. Potency, µM (doses to about 46.1 µM), hits mostly activators. actives 0.14% (n = 370,000); further: nearly all actives have a fitted effect of over 65% in size
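Readout is rescue of growth in alpha-synuclein-expressing yeast, so inhibitors of toxicity appear as activators. Growth after 24 hr at 30 deg C in galactose medium is quantified by luminescence.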
Abeta rescue – qHTS for compounds that reverse cellular toxicity of Amyloid beta (A-beta) peptide in yeast: Primary Screen | yeast expressing A-beta42, growth rescue, OD600, 48 h; response scale: 0% DMSO, 100% iron-clioquinol control | Potency, µM (series often up to 46.1 µM), hits mostly activators | actives 0.063% (n = 410,000); further: nearly all actives have a fitted effect of over 55% in size
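Yeast growth medium received pinned compounds, then yeast cells expressing toxic A-beta were added; plates incubated at 30 C for 48 hr. Growth read as absorbance at 600 nm, normalized to DMSO and equimolar FeCl3 plus clioquinol controls.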
FUS yeast rescue – qHTS for Suppressors of FUS Proteinopathy: Primary screen using FUS-linked yeast assay | S. cerevisiae FUS-expressing, growth rescue, OD600, 24 h | actives 0.24% (n = 390,000) | Potency, µM (doses to about 76.6 µM), hits mostly activators | AID 1347120, 2019; further: nearly all actives have a fitted effect of over 55% in size
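Quantitative HTS measuring growth restoration of FUS-toxic yeast. Galactose-induced cells (OD 0.005) were exposed 24hr at 30C to compounds at several concentrations, then absorbance at 600 nm was recorded.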
TDP43 rescue – qHTS of TDP-43 Inhibitors; TDP-43 expressing yeast growth rescue, BacTiter-Glo, 24 h; Potency, µM (top dose mostly 46.1 µM), actives largely listed as activators; actives 1.8% (n = 410,000); further: nearly all actives have a fitted effect of over 50% in size
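Cell-based yeast growth screen: TDP-43 expression induced in galactose, inoculum OD600=0.02 after raffinose pregrowth to mid-log. Read-out BacTiter-Glo luminescence at 24 hr, 30 deg C; inhibition of toxicity seen as signal increase.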
Large screens that a line does not name were inactive. The call rests on the fitted dose curve; in most records, active means well fitted curve in the direction sought with a large enough effect; inconclusive means small, poorly fitted or top-dose-only effect, or another doubt; inactive means no such curve, though single readings can be large; an effect the other way counts as inactive or inconclusive.

COc1ccc(Nc2ccccc2C(=O)O)cc1	none
COc1ccc(CN2C(=O)[C@]3(NCCc4c3[nH]c3ccc(OC)cc43)c3cc(F)ccc32)cc1	none (no result: Mito fusion act, aSyn yeast inh, Abeta rescue, TDP43 rescue)
Clc1cccc(CNc2ccn3nc(-c4ccc(OCc5ccccc5)cc4)cc3n2)c1	none (no result: Mito fusion act)
COc1ccc(N2CCC(CNC(=S)Nc3ccc(C)cc3C)C2)cc1 (stereo not drawn)	Mito fusion act inconclusive, Abeta rescue 22µM, FUS yeast rescue inconclusive, TDP43 rescue inconclusive
CC12CCC(C(=O)Nc3cccc(Cl)c3)(C(Br)C1=O)C2(C)C (stereo not drawn)	TDP43 rescue 20µM (no result: FUS yeast rescue)
c1coc(-c2nc3cc4ccccc4cc3nc2-c2ccco2)c1	none (no result: Mito fusion act, Abeta rescue, FUS yeast rescue, TDP43 rescue)
O=C(NCCc1ccccc1)[C@@H]1CC=C[C@@H]2CCN(C3CCCCC3)C(=O)[C@@H]21	none (no result: Mito fusion act)
O=C(O)Cc1cc2c(s1)CCCCC2	TDP43 rescue 13µM
CS(=O)c1ccccc1-c1nc(-c2ccc(Cl)cc2)no1 (stereo not drawn)	none
Cc1cccc(NC(=O)C(=O)NCC(c2ccc3c(c2)OCO3)N2CCN(c3ccccc3)CC2)c1 (stereo not drawn)	none (no result: Mito fusion act, aSyn yeast inh)
COc1ccc(CC(=O)O/N=C(\N)c2ccc(OC)cc2)cc1	TDP43 rescue 18µM
CCN1C(=O)[C@@H]2[C@@H](c3ccc(-c4ccccc4)cc3)N3CCC[C@@]3(C(=O)OC)[C@@H]2C1=O	none (no result: Mito fusion act)
N#Cc1ccc(C(=O)Nc2nc(SCc3ccc(Cl)cc3)n[nH]2)cc1	none
O=C(OCn1ncc(Cl)c(Cl)c1=O)c1ccc(C(F)(F)F)cc1	TDP43 rescue 4µM
CCCCCn1c(CCCNC(=O)c2cccc(C)c2)nc2ccccc21	FUS yeast rescue inconclusive, TDP43 rescue 35µM (no result: Mito fusion act, aSyn yeast inh)
CCOc1ccc2c(c1)[C@@H]1C=CC[C@@H]1[C@H](c1ccccc1Cl)N2	none (no result: Mito fusion act, aSyn yeast inh)
COc1ccccc1C(=O)OCc1c(-c2ccccc2)ncc2ccccc12	FUS yeast rescue inconclusive, TDP43 rescue 25µM (no result: Mito fusion act)
COC(=O)[C@@]1(OC(C)=O)CC(OC(C)=O)[C@H](OC(C)=O)[C@H](OC(C)=O)C1Br (stereo partly drawn)	none (no result: Mito fusion act, aSyn yeast inh, Abeta rescue, TDP43 rescue)
Cc1ccccc1C(=O)/C(C#N)=N/Nc1c(C)n(C)n(-c2ccccc2)c1=O	aSyn yeast inh 16µM, TDP43 rescue 35µM (no result: FUS yeast rescue)
Cc1cccnc1Nc1nc(-c2ccccc2)cs1	TDP43 rescue 15.8µM
O=C(c1ccco1)N1N=C(c2ccccc2O)CC1c1cccs1 (stereo not drawn)	TDP43 rescue 35µM (no result: Mito fusion act)
COc1ccc(CCN2C(=O)c3ccccc3C2c2nnnn2C(C)C)cc1OC (stereo not drawn)	TDP43 rescue inconclusive (no result: Mito fusion act)
O=C1NN=C(c2ccc(Cl)cc2)CC1c1c[nH]c2ccccc12 (stereo not drawn)	Mito fusion act inconclusive
O=C(NC(=S)Nc1ccc(S(=O)(=O)NC2CCCCC2)cc1)c1cccs1	aSyn yeast inh inconclusive, Abeta rescue inconclusive, FUS yeast rescue inconclusive, TDP43 rescue 22µM
O=C(NC(c1ccccc1)c1ccccc1)c1ccc(CO)cc1	aSyn yeast inh inconclusive
CC(C)(C)OC(=O)CNC(=O)c1[nH]cnc1C(=O)NC1CCN(C(=O)OC(C)(C)C)CC1	Mito fusion act inconclusive, FUS yeast rescue inconclusive
CCn1nc(C(=O)Nc2ccc(S(=O)(=O)Nc3nccs3)cc2)c2ccccc2c1=O	FUS yeast rescue 25µM
CCCCCC[C@@H](CC)CN(C(=O)Oc1ccccc1)c1ccccc1	none (no result: Mito fusion act, aSyn yeast inh, Abeta rescue, TDP43 rescue)
O=C(Nc1ccccc1N1CCCCC1)C1CCN(S(=O)(=O)c2ccccc2C(F)(F)F)CC1	none
Cc1sc2ncnc(N3CCC(C(=O)NNC(=O)COc4ccc(Cl)cc4)CC3)c2c1C	FUS yeast rescue inconclusive (no result: Mito fusion act)
C=CCNC(=S)N/N=C/c1ccc(C(C)(C)C)cc1	Abeta rescue 7.9µM
C(=C\c1ccnc2ccccc12)/c1cccnc1	none (no result: Mito fusion act, Abeta rescue, FUS yeast rescue, TDP43 rescue)
O=C(CCc1nnc2ccc(NCc3ccccc3)nn12)NC1CCCCC1	none
CCCn1c2ccccc2c2cnn(CC(=O)NCCOC)c(=O)c21	aSyn yeast inh 3.5µM
C[C@H]1COc2cc(Br)ccc2S(=O)(=O)N1Cc1cn(Cc2ccccc2)nn1	none (no result: Mito fusion act, aSyn yeast inh, Abeta rescue, TDP43 rescue)
Cc1ccc(-c2nc3ccccc3c(=O)n2O)cc1	aSyn yeast inh 20µM
O=C(Oc1ccccc1C(=O)Nc1ccccc1)c1ccccc1Br	Mito fusion act 16µM, TDP43 rescue 11µM
